{
  "source": "PubChem BioAssay AID1117279",
  "about": "(The Scripps Research Institute Molecular Screening Center, 2014)",
  "note": "About 40 (4%) of roughly 1,100 compounds were called active. A selection follows. Unmarked numbers belong to inactive results.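 The calls were made as follows: active = average inhibition above the solvent-only control wells' mean plus 3 SD (cut at about 15% in these data); inactive = the rest.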",
  "data": [
    {"experiment": "TTR promoter reporter inhibitors in hepatoma cells, counter-screen for TTR transcription activator project, cell-based, luminescence, HuH7 hepatoma (AID 1117279);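 also: 0% = cells with DMSO only and 100% = cells with inhibitor control FD; inhibitors lower well luminescence so higher value means more inhibition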", "conditions": "HuH7 TTR promoter-Gaussia luciferase reporter, at 16.7 µM, stronger effect = higher value", "units": {"inhibition": "%"}, "values": [
      {"smiles": "CCOC(=O)c1cc(-c2ccc(Cl)s2)nc2c1c(C)nn2C", "inhibition": -14.6},
      {"smiles": "Cc1ccccc1/[N+]([O-])=C/c1ccncc1", "inhibition": -5.47},
      {"smiles": "C/C(CC(=O)Nc1ccc(N(C)C)cc1)=N\\NC(=O)c1ccccc1F", "inhibition": -16.7},
      {"smiles": "COc1cccc(-c2cnc(C(O)c3ccccc3OC)[nH]2)c1", "note": "(stereo unspecified)", "inhibition": -13.2},
      {"smiles": "C[C@H](NC(=O)C1CCN(S(=O)(=O)c2ccccc2)CC1)C(=O)NCc1ccccc1", "inhibition": -13.1},
      {"smiles": "O=C(NNC1=NCCC1)c1cccc(S(=O)(=O)N2CCCCC2)c1", "inhibition": -4.93},
      {"smiles": "Cn1cc(CN2CCCC(CO)C2)c(-c2ccc(Oc3ccccc3)cc2)n1", "note": "(stereo unspecified)", "inhibition": -9.5},
      {"smiles": "CCCCN(C)CCNC(=O)C1CCCN(S(=O)(=O)c2cccc3nsnc23)C1", "note": "(stereo unspecified)", "inhibition": -18},
      {"smiles": "CCOc1ccccc1NC(=O)COc1ccc(S(=O)(=O)N2CCCC2)cc1", "inhibition": -35.5},
      {"smiles": "Cc1ccc(CN2CCCOCCS2(=O)=O)cc1", "inhibition": -6.05},
      {"smiles": "O=C(CCC(=O)c1cccs1)NCc1ccccc1", "inhibition": -6.29},
      {"smiles": "CCCCCc1ccc(-c2cn(Cc3ccc4ccccc4c3)nn2)cc1", "inhibition": -10.2},
      {"smiles": "Cc1cc(C)c(C#N)c(N2CCC(C(N)=O)CC2)n1", "inhibition": -15.2},
      {"smiles": "CSCCC(NC(N)=O)C(=O)N(C)CC(=O)Nc1ccc(C)cc1", "note": "(stereo unspecified)", "inhibition": -0.9},
      {"smiles": "N=c1ccn(CC(=O)NC(N)=O)c2ccccc12", "inhibition": -11.8},
      {"smiles": "O=C(NC(=O)c1ccccc1N1CCCCC1)Nc1ccc(Br)cc1", "inhibition": -2.62},
      {"smiles": "COC(=O)c1cnn2c(C(F)(F)F)cc(-c3ccco3)nc12", "inhibition": 2.2},
      {"smiles": "O=C1c2cccc(OCC(=O)N3N=C(c4cccs4)CC3c3ccc(F)cc3)c2CCN1Cc1ccccc1", "note": "(stereo unspecified)", "inhibition": 9.54},
      {"smiles": "N#Cc1cccc(CN2CCC(=O)N(CCO)CC2)c1", "inhibition": -7.6},
      {"smiles": "O=S(=O)(NCCCN1CCOCC1)c1ccc(F)c(Cl)c1", "inhibition": -2.54},
      {"smiles": "Nc1nc(SCC(=O)Nc2ccc(Cl)c([N+](=O)[O-])c2)n[nH]1", "inhibition": -10},
      {"smiles": "CCOC(=O)c1c(-c2ccccc2)oc2ccc(OCC(N)=O)cc12", "inhibition": -17.5},
      {"smiles": "COc1cc(N2C(=O)CC3(CCCC3)CC2=O)cc(OC)c1OC", "inhibition": -8.06},
      {"smiles": "CCCCc1cc(=O)oc2cc(C)cc(OCc3nn[nH]n3)c12", "inhibition": -25.9},
      {"smiles": "O=C(NCCCNC(=O)c1ccccc1Cl)c1cnccn1", "inhibition": -8.25},
      {"smiles": "COc1ccc(S(=O)(=O)NCC(=O)NCc2cc(=O)n(C)c(=O)n2C)cc1F", "inhibition": -4.59}
    ]}
  ]
}
